Experimental findings from PubChem BioAssay are described below.

Activity calls are given as the source filed them. Unless noted, how the calls were made is not given here.

Test [1] can be described thus: kinase inhibitors against Plasmodium liver-stage infection, cell-based, known kinase inhibitor set, luminescence, hepatoma host viability (AID 624392).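 Further: infected cells incubated roughly two days before readout.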 The conditions noted are these: Plasmodium liver stage in hepatoma cells, luciferase luminescence, concentration not given here; liver cell % of control: measured here: host liver cell viability; parasite % of control: stronger effect = lower value.

Test [2] is described as follows: modulators of glucocorticoid suppression of NF-kB, cell-based, luciferase, IL-1B stimulus, dexamethasone (AID 624486).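 On percent of negative control (+Dex): 100% = mean signal of vehicle control wells on the plate.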 The conditions noted are these: NF-kB luciferase reporter, IL-1B + dexamethasone, luminescence; percent of negative control (+Dex): actives lie on both sides, concentration not given here; z-score: measured here: IL-1B alone, no Dex. On the technique in general: A reporter such as luciferase makes a cellular process visible.

Test [3] is described as follows: kinase inhibitors altering Pseudomonas killing of worms, whole organism (AID 651566).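 Further: tested at 14 µM; sign flipped so higher z means a lower ratio.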 The conditions noted are these: C. elegans killed by P. aeruginosa, survival ratio.
A short description of test [4]: activators of macrophage pro-inflammatory response, cell-based, murine, luminescence (AID 652131). The conditions noted are these: murine macrophage pro-inflammatory reporter, stronger effect = higher value.
Test [5] addresses Cellular tumor antigen p53 (Homo sapiens) (UniProt P04637). As to the kind of experiment: kinase inhibitors altering GFP-p53 stability in HPV16-positive cells, imaging, known kinase inhibitor set, EGFP/DsRed ratio (AID 1053116).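 Further: cells exposed to compounds for 24 h at 37 °C before reading.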 The conditions noted are these: stronger effect = higher value; EGFP object count: measured here: GFP-p53 positive objects count.
Test [6] in a line: IRF3 reporter activation in THP-1 macrophages, cell-based, PMA-stimulated THP-1, luminescence (AID 1053176). The conditions noted are these: PMA-differentiated THP-1, IRF3 reporter luminescence; stronger effect = higher value.
Test [7] in a line: survival rescue of mitochondrial mutant cells in low glucose, primary screen, MELAS cybrids, Rieske KO mouse fibroblasts, CellTiter-Glo (AID 1508586;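 active means mean z-score across replicates of 1.96 or higher in either the MELAS or the Rieske mutant cell line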;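 further: z relative to plate mean and SD of compound and empty wells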). (In general: In ATP-based viability assays light output follows the ATP content of the culture.)
[8] abbreviates: MELAS cybrid survival, CellTiter-Glo 48 h, stronger effect = higher value.
Setting [9] is: Rieske KO mouse fibroblast survival, CellTiter-Glo 72 h.

Chain of Cellular tumor antigen p53 (Homo sapiens) (P04637 whole entry, looked up): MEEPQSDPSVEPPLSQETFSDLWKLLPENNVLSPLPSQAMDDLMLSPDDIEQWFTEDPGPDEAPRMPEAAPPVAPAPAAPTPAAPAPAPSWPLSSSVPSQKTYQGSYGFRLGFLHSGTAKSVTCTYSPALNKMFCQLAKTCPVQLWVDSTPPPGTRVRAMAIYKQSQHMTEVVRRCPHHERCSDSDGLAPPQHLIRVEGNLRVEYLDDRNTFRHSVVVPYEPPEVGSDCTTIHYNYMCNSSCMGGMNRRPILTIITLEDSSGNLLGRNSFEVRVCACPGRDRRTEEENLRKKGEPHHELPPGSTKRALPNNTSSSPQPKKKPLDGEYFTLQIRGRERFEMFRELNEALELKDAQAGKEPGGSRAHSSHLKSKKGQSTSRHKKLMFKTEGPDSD

`CN1CCC(n2cnc(-c3ccc(F)cc3)c2-c2ccnc(NCCO)n2)CC1`: the liver cell % of control in test [1] is 86.8%. Moreover, the parasite % of control in test [1] was 138% (inactive). Further, the percent of negative control (+Dex) in test [2] was 102% (inactive). Also, the z-score in test [2] was 1.04; in test [3] it was 0.4 (inactive); in test [4], 0.387 (inactive); in test [7] (setting [8]) it was -0.289 (inactive); in test [7] (setting [9]), -0.297. For the same compound, in test [5], the EGFP object count was 3.5. For the same compound, the EGFP/DsRed ratio in test [5] was 0.139 (inactive). For the same compound, in test [6], the fraction signal is -0.0015 (inactive).

In the case of `CCn1c(-c2nonc2N)nc2c(C#CC(C)(C)O)nc(OC[C@@H](N)c3ccccc3)cc21`, in test [1], the liver cell % of control came to 87.1%. The parasite % of control in test [1] was 48.7% (inactive). Besides, the percent of negative control (+Dex) in test [2] was 108% (inactive). In addition, the z-score in test [2] is 3.72; in test [3], 0.96 (inactive); in test [4], -1.1 (inactive); in test [7] (setting [8]) it was -0.774 (inactive); in test [7] (setting [9]) it was 0.238. For the same compound, the EGFP object count in test [5] stood at 19.5. Moreover, in test [5], the EGFP/DsRed ratio is 0.658 (inactive). For the same compound, the fraction signal in test [6] is -0.0095 (inactive).

`COc1cc(/C=N/Nc2ncnc3c2cnn3C(C)C)ccc1O` returned a liver cell % of control in test [1] of 128%. For the same compound, in test [1], the parasite % of control was 63.2% (inactive). Also, the percent of negative control (+Dex) in test [2] was 92.5% (inactive). Further, the z-score is 0.145 in test [2]; -0.5 (inactive) in test [3]; -0.511 (inactive) in test [4]; -1.18 (inactive) in test [7] (setting [8]); 1.02 in test [7] (setting [9]). For the same compound, in test [5], the EGFP object count worked out at 6.5. The EGFP/DsRed ratio in test [5] is 0.127 (inactive). In addition, the fraction signal in test [6] is -0.006 (inactive).

In the case of `CC(C)=Cc1cccc2[nH]c(O)c(N=Nc3ccc(S(N)(=O)=O)cc3)c12`, the liver cell % of control in test [1] worked out at 77.9%. Also, in test [1], the parasite % of control is 247% (inactive). Also, the percent of negative control (+Dex) in test [2] is 109% (inactive). For the same compound, the z-score in test [2] is 1.89; in test [3], -0.155 (inactive); in test [4], 0.183 (inactive); in test [7] (setting [8]), 0.633 (inactive); in test [7] (setting [9]), 0.0676. Also, the EGFP object count in test [5] amounted to 21.5. In addition, the EGFP/DsRed ratio in test [5] is 0.593 (inactive). Besides, in test [6], the fraction signal was 0 (inactive).

With `COc1cc2ncn(-c3cc(OCc4cccs4)c(C(N)=O)s3)c2cc1OC`, in test [1], the liver cell % of control was found to be 107%. Further, the parasite % of control in test [1] was 69% (inactive). Besides, the percent of negative control (+Dex) in test [2] was 111% (inactive). Besides, the z-score in test [2] is 0.28; in test [3], -0.19 (inactive); in test [4] it was -0.264 (inactive); in test [7] (setting [8]) it was -0.262 (inactive); in test [7] (setting [9]) it was -0.175. For the same compound, in test [5], the EGFP object count came out at 3.5. In addition, in test [5], the EGFP/DsRed ratio is 0.163 (inactive). Also, the fraction signal in test [6] was -0.0075 (inactive).

Consider `O=C(Nc1n[nH]c2nc(-c3ccco3)c(Br)cc12)C1CC1`, for which, in test [1], the liver cell % of control turned out to be 109%. Besides, the parasite % of control in test [1] was 102% (inactive). Moreover, in test [2], the percent of negative control (+Dex) is 95% (inactive). The z-score in test [2] was 0.68; in test [3], -0.17 (inactive); in test [4], 0.441 (inactive); in test [7] (setting [8]), -1.24 (inactive); in test [7] (setting [9]), 0.037. Further, in test [5], the EGFP object count stood at 4. Besides, the EGFP/DsRed ratio in test [5] is 0.447 (inactive). Besides, the fraction signal in test [6] was -0.002 (inactive).

For `COc1cccc(-n2ncc3c(N/N=C/c4cccc(F)c4)ncnc32)c1`, the liver cell % of control in test [1] was 106%. Moreover, in test [1], the parasite % of control was 81% (inactive). The percent of negative control (+Dex) in test [2] is 93.5% (inactive). Further, the z-score in test [2] was 0.615; in test [3] it was -0.05 (inactive); in test [4], -0.183 (inactive); in test [7] (setting [8]) it was 1.45 (inactive); in test [7] (setting [9]) it was -0.242. Moreover, in test [5], the EGFP object count is 5. The EGFP/DsRed ratio in test [5] is 0.0775 (inactive). Moreover, the fraction signal in test [6] was 0.0035 (inactive).

In turn, `NS(=O)(=O)c1cccc(-c2ccc3c(NC(=O)C4CC4)n[nH]c3c2)c1` yielded a liver cell % of control in test [1] of 97.5%. Moreover, the parasite % of control in test [1] is 241% (inactive). In addition, the percent of negative control (+Dex) in test [2] is 90.5% (inactive). Also, the z-score in test [2] is 0.225; in test [3], -0.22 (inactive); in test [4] it was -0.069 (inactive); in test [7] (setting [8]), -0.0262 (inactive); in test [7] (setting [9]), -0.475. Further, the EGFP object count in test [5] is 4. Moreover, the EGFP/DsRed ratio in test [5] is 0.0329 (inactive). Besides, the fraction signal in test [6] is -0.0015 (inactive).

In test [1], `NC(=O)c1cc(-c2ccncc2)cc(-c2ccccc2)c1N` returned a liver cell % of control of 95.8%. In addition, in test [1], the parasite % of control was 55.5% (inactive). Besides, in test [2], the percent of negative control (+Dex) is 52% (inactive). Moreover, the z-score is -4.61 in test [2]; -0.845 (inactive) in test [3]; -1.14 (inactive) in test [4]; -0.817 (inactive) in test [7] (setting [8]); -0.475 in test [7] (setting [9]). Further, the EGFP object count in test [5] was found to be 2.5. The EGFP/DsRed ratio in test [5] is 0.104 (inactive). The fraction signal in test [6] is 0.0085 (inactive).

In turn, `COc1cc(N2CCN(C(C)C)CC2)ccc1Nc1nc(Nc2ccc(F)cc2C(=O)NC[C@@H](O)CO)c2cc[nH]c2n1` registered a liver cell % of control in test [1] of 85%. Further, the parasite % of control in test [1] is 330% (inactive). In addition, the percent of negative control (+Dex) in test [2] was 103% (inactive). Moreover, the z-score in test [2] was 0; in test [3] it was -0.875 (inactive); in test [4], -0.151 (inactive); in test [7] (setting [8]), -0.811 (inactive); in test [7] (setting [9]), 0.239. Moreover, the EGFP object count in test [5] worked out at 3.5. Besides, the EGFP/DsRed ratio in test [5] was 0.273 (inactive). In addition, the fraction signal in test [6] is 0 (inactive).

`N#Cc1cccc(Nc2nccc(-c3cnn4ncccc34)n2)c1` displayed a liver cell % of control in test [1] of 128%. Also, the parasite % of control in test [1] was 19.1% (inactive). For the same compound, the percent of negative control (+Dex) in test [2] was 2% (active). In addition, the z-score in test [2] is -9.25; in test [3], 0.415 (inactive); in test [4], -1.79 (inactive); in test [7] (setting [8]), 0.321 (inactive); in test [7] (setting [9]), 1.44. Besides, the EGFP object count in test [5] stood at 1. In test [5], the EGFP/DsRed ratio is 0.00226 (inactive). Further, the fraction signal in test [6] was -0.013 (inactive).

Compound `CN1CCN(C(=O)c2ccc(NC(=O)Nc3ccc(N(C)c4ccnc(Nc5ccc(CS(C)(=O)=O)cc5)n4)cc3)cc2)CC1` returned a liver cell % of control in test [1] of 86.4%. The parasite % of control in test [1] is 77.1% (inactive). In test [2], the percent of negative control (+Dex) was 85.5% (inactive). Further, the z-score is -0.585 in test [2]; 0.175 (inactive) in test [3]; 4.5 (inactive) in test [4]; 0.142 (inactive) in test [7] (setting [8]); 0.134 in test [7] (setting [9]). Besides, the EGFP object count in test [5] came out at 2. In test [5], the EGFP/DsRed ratio was 0.13 (inactive). In addition, in test [6], the fraction signal is -0.0115 (inactive).

`CN1CCC(C(=O)NC2NNC3NNC(c4ccccc4)CC32)CC1` (stereo not given) showed a liver cell % of control in test [1] of 89.8%. Moreover, the parasite % of control in test [1] is 66% (inactive). The percent of negative control (+Dex) in test [2] is 90.5% (inactive). In addition, the z-score in test [2] was -0.385; in test [3], -0.44 (inactive); in test [4], 3.5 (inactive); in test [7] (setting [8]), -0.114 (inactive); in test [7] (setting [9]), -0.215. Moreover, the EGFP object count in test [5] amounted to 24. In addition, the EGFP/DsRed ratio in test [5] was 0.259 (inactive). Moreover, the fraction signal in test [6] is -0.0035 (inactive).

Take `O=S1CCN(Cc2ccc(-c3ccc4ncnc(Nc5ccc(OCc6ccccc6)c(F)c5)c4c3)o2)CC1`: the liver cell % of control in test [1] came to 81.6%. In addition, the parasite % of control in test [1] is 112% (inactive). Also, the percent of negative control (+Dex) in test [2] is 77.5% (inactive). The z-score was -1.04 in test [2]; -0.505 (inactive) in test [3]; 0.693 (inactive) in test [4]; -0.335 (inactive) in test [7] (setting [8]); -0.276 in test [7] (setting [9]). The EGFP object count in test [5] was determined as 2.5. Further, the EGFP/DsRed ratio in test [5] is 0.0418 (inactive). Also, the fraction signal in test [6] was 0.012 (inactive).

`CN(C)CCCNc1nccc(-c2c(-c3ccc(F)cc3)nn3cc(C(F)(F)F)ccc23)n1` had a liver cell % of control in test [1] of 98.2%. Besides, in test [1], the parasite % of control is 96.1% (inactive). Besides, the percent of negative control (+Dex) in test [2] is 93.5% (inactive). Further, the z-score in test [2] was 0.05; in test [3], 0.5 (inactive); in test [4], 2.64 (inactive); in test [7] (setting [8]) it was 0.443 (inactive); in test [7] (setting [9]), -0.332. In addition, in test [5], the EGFP object count was 4. Also, in test [5], the EGFP/DsRed ratio is 0.104 (inactive). Also, the fraction signal in test [6] is -0.008 (inactive).
